Several values for one entry are separate records, joined by “and”; a condition that tells them apart may be missing. Identical values can stand only once. Counter-ions that a name gives are not always drawn.
Assays:
Test in all cases: cell viability relative to vehicle control; higher = less cytotoxic
Settings in all cases: 10 µM
K562 = system: K562
Procedure, shortened: (§1)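 CRISPR-edited mutant clones and isogenic wild-type clones from four leukaemia lines were screened against Selleck bioactive, kinase and epigenetic probe libraries, with identity-inconsistent compounds excluded. Each compound was acoustically dispensed at a single 10 µM dose into 384-well plates holding 2000 cells in 50 µL medium per well. After 48 h the supernatant was removed and CellTiter-Glo luminescence was read. Viability was expressed as percent of the on-plate vehicle control and analysed in Genedata Screener.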

MARIMO = system: MARIMO
Procedure, shortened: as §1

MOLM14 = system: MOLM14
Procedure, shortened: as §1

OCI-AML2 = system: OCI-AML2
Procedure, shortened: as §1

| SMILES | cell viability (K562; SRSF2 genotype: SRSF2 P95H/wt) | cell viability (K562; SRSF2 genotype: SRSF2 wt/wt) [%] | cell viability (MARIMO; SRSF2 genotype: SRSF2 P95H/wt) [%] | cell viability (MARIMO; SRSF2 genotype: SRSF2 wt/wt) [%] | cell viability (MOLM14; SRSF2 genotype: SRSF2 P95H/wt) [%] | cell viability (MOLM14; SRSF2 genotype: SRSF2 wt/wt) [%] | cell viability (OCI-AML2; SRSF2 genotype: P95H/wt) [%] | cell viability (OCI-AML2; SRSF2 genotype: wt/wt) [%] |
| --- | --- | --- | --- | --- | --- | --- | --- | --- |
| O=[N+]([O-])c1ccc(S(=O)(=O)N2CCN(c3ccnc4cc(Cl)ccc34)CC2)c([N+](=O)[O-])c1 | 69.2% and 80.5% | 71.8 | 27.1 | 30.7 | 2.07 | 22.7 | 0.47 | 0.54 |
| Cc1ccc(C=O)o1 [5-Methyl furfural] | 104% | 95.7 | 99.8 | 94.2 | 99.1 | 101 | 103 | 103 |
| CCN(CC)C(=O)C1(c2ccccc2)CC1CN (stereo not given) [Milnacipran HCl] | 96.3% and 102% | 96.8 | 99.6 | 106 | 102 | 105 | 106 | 108 |
| CCc1ccc(Cc2ccc3c(c2)[C@]2(OC3)O[C@H](CO)[C@@H](O)[C@H](O)[C@H]2O)cc1 [Tofogliflozin(CSG 452)] | 81.3% and 83.7% | 81.2 | 77.3 | 88.5 | 80.2 | 82.5 | 93.8 | 85.6 |
| O=c1ccoc2cc(O)ccc12 [7-Hydroxy-4-chromone] | 102% and 95.6% | 93.5 | 99.1 | 104 | 98.9 | 104 | 97.1 | 96.3 |
| C=CC(=O)Nc1cccc(Nc2nc(Nc3ccc(N4CCN(C(C)=O)CC4)cc3OC)ncc2C(F)(F)F)c1 [Rociletinib (CO-1686, AVL-301)] | 54.5% and 77.9% | 68.3 | 34.9 | 29.4 | 6.76 | 11.9 | 10.2 | 19 |
| CN1CCN(Cc2ccc(-c3cnc4[nH]cc(-c5ccc6[nH]ccc6c5)c4c3)cc2)CC1 | 2.18% and 1.72% | 2.36 | 0.62 | 0.44 | 0.32 | 0.4 | 0.33 | 0.41 |
| O=C(O)C=Cc1cccc(O)c1 [3-Hydroxycinnamic acid] | 106% and 93.7% | 97.5 | 86.6 | 97.3 | 87.9 | 93.2 | 91.4 | 94.3 |
| O=C1CCC(N2C(=O)c3ccccc3C2=O)C(=O)N1 (stereo not given) [Thalidomide] | 92.1% and 86.8% | 84.5 | 83.2 | 86.4 | 87.5 | 86.7 | 93.8 | 91.4 |
| Cc1cccc(Nc2ccccc2C(=O)O)c1C [Mefenamic Acid] | 98.6% and 99.4% | 96.4 | 103 | 92.8 | 94.5 | 98.5 | 106 | 101 |

Reference: the supplement of paper PMC10981050
